Measured values from PubChem BioAssay (NCATS).
“And” between values parts separate entries of the source, which are not always exact repeats. Equal values may be shown once. Inconclusive results are not listed. The source made the active and inactive calls. The call rests on the fitted dose curve; in most records, active means well fitted curve in the direction sought with a large enough effect; inconclusive means small, poorly fitted or top-dose-only effect, or another doubt; inactive means no such curve, though single readings can be large; an effect the other way counts as inactive or inconclusive. Where a SMILES comes first, the peptide text is derived from it. [ ]: non-standard residue; d: D form. dPhe(4-Cl) = N[C@H](Cc1ccc(Cl)cc1)C(=O)O; d2Nal = N[C@H](Cc1ccc2ccccc2c1)C(=O)O; dCit = NC(=O)NCCC[C@@H](N)C(=O)O; d3Pal = N[C@H](Cc1cccnc1)C(=O)O

Assays:
[1] = Primary qHTS for inhibitors of nuclear receptor binding SET domain protein 2 (NSD2) in an RCH-ACV wild type WT cells (2C) (AID 1645877); further: nearly all actives have a fitted effect of over 70% in size; further: potency means the concentration at half of the fitted maximal effect; on activity change, negative = cell killing: on the % scale 0 is the no-effect control and ±100 the full control effect
[2] = biological target: Glutathione peroxidase 1 (Homo sapiens) (UniProt P07203); assay: Primary qHTS Assay for Inhibitors of Recombinant Selenoprotein Glutathione Peroxidase 1 (GPX1) (AID 1845191); further: nearly all actives have a fitted effect of over 65% in size; further: potency means the concentration at half of the fitted maximal effect; on activity, negative = inhibition: on the % scale 0 is the no-effect control and ±100 the full control effect
Outline: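 GR-coupled assay: compounds preincubated 30 min at room temperature with GPX1, then reaction started with CHP; final 10 nM GPX1, 1 mM GSH, 0.5 mM CHP, 0.5 mM NADPH, 100 nM GR, 0.01% BSA, pH 7.5 Tris buffer. NADPH fluorescence (340/450 nm) read at 0 and 15 min.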

[3] = biological target: Phospholipid hydroperoxide glutathione peroxidase GPX4 (Homo sapiens) (UniProt P36969); assay: Primary qHTS Assay for Inhibitors of Recombinant Selenoprotein Glutathione Peroxidase 4 (GPX4) (AID 1845192); further: nearly all actives have a fitted effect of over 65% in size; on activity change, negative = inhibition: series mostly up to about 50 µM; on the % scale 0 is the no-effect control and ±100 the full control effect
Outline: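 GR-coupled assay: recombinant GPX4 preincubated 30 min with compound at room temperature; final 200 nM GPX4, 1 mM GSH, 0.5 mM cumene hydroperoxide, 0.5 mM NADPH, 100 nM GR, 0.01% BSA, pH 7.5 Tris. NADPH fluorescence (340/450 nm) read at 0 and 15 min.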

[4] = biological target: Luciferin 4-monooxygenase (Photinus pyralis) (UniProt P08659); assay: Primary firefly luciferase (FLuc) qHTS assay for identification of artifact compounds. (AID 1845220); further: nearly all actives have a fitted effect of over 60% in size;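 on activity change, negative = inhibition: series mostly up to about 54 µM; plate controls were DMSO vehicle for no effect and no enzyme for full effect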
Outline: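 D-luciferin and ATP (10 uM each, final) in Tris acetate buffer pH 7.6 were incubated with compounds for 15 min at room temperature. The reaction was started with 10 nM Photinus pyralis luciferase and luminescence read after 5 min. Percent inhibition was fitted to a 4-parameter Hill equation.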

[5] = Primary fluorescence-based thiol-reactive (MSTI) qHTS assay for identification of artifact compounds. (AID 1845221); further: nearly all actives have a fitted effect of over 65% in size; further: potency means the concentration at half of the fitted maximal effect;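 on activity change, negative = thiol reactive: series mostly up to about 54 µM; thiol-reactive compounds lower the probe fluorescence signal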
Outline: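 Reactivity toward the thiol probe MSTI (4 uM) is scored by fluorescence at Ex/Em 525/598 nm after 1 h at room temperature. Acetyl-MSTI and MSTI define the activity scale.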

[6] = tested on: Nanoluciferase (engineered Oplophorus gracilirostris luciferase); assay: Primary Nanoluciferase (NLuc) qHTS assay for identification of artifact compounds. (AID 1845222);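 further: series mostly up to about 54 µM; 0% = DMSO and -100% = no enzyme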
Outline: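 Diluted conditioned medium from NLuc-expressing S16 cells treated with compounds for 15 min at room temperature, then Nano-Glo substrate added; luminescence read after 5 min. Percent inhibition versus no-enzyme and DMSO controls fitted to 4-parameter Hill equation.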

[7] = Primary redox qHTS assay for identification of artifact compounds. (AID 1845223);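 further: 0% = DMSO and 100% = reference compound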
Outline: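 Amplex Red (25 uM) and HRP (250 mU/mL) in HBSS, with compounds for 15 min, then 250 uM DTT for 30 min, room temperature, dark. Fluorescence 525/598 nm read; normalized to DMSO and 10 uM DA3003; Hill fit.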

Sequence of Phospholipid hydroperoxide glutathione peroxidase GPX4 (Homo sapiens) (P36969 whole entry, looked up): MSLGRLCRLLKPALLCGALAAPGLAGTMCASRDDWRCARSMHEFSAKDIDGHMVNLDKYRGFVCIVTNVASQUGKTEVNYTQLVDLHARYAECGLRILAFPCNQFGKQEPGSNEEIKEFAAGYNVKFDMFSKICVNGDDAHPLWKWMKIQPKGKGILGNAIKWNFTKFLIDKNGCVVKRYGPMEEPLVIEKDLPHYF
Sequence of Glutathione peroxidase 1 (Homo sapiens) (P07203 whole entry, looked up): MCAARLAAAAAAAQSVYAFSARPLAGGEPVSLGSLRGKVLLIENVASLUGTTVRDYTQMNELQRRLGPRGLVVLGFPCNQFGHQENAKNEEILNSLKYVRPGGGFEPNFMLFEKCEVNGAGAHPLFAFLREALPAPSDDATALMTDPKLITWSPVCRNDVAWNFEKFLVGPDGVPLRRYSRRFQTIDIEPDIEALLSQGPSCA

COc1cc2c(c(OC)c1CC=C(C)C)C[C@H](c1ccc(O)cc1O)CO2
inactive: Potency [1] | Potency [2] | Potency [3] | Potency [4] | Potency [6] | Potency [7]
active: Potency [5] 13.1 µM

CC1(C)CC[C@]2(C(=O)O[C@@H]3O[C@H](CO[C@@H]4O[C@H](CO)[C@@H](O)[C@H](O)[C@H]4O[C@@H]4O[C@H](CO)[C@@H](O)[C@H](O)[C@H]4O)[C@@H](O)[C@H](O[C@@H]4O[C@H](CO)[C@@H](O)[C@H](O)[C@H]4O)[C@H]3O)CC[C@]3(C)C(=CCC4[C@@]5(C)CC[C@@H](O)[C@@](C)(C(=O)O[C@@H]6O[C@H](CO)[C@@H](O)[C@H](O)[C@H]6O)C5CC[C@]43C)[C@@H]2C1 (some centres not stated)
inactive: outcome [1] inactive [at 9.23 µM] | activity, negative = inhibition [2] -10.6% [at 9.52 µM] | outcome [3] inactive [at 9.73 µM] | activity change, negative = inhibition [4] 2.91% [at 11.6 µM] | activity change, negative = thiol reactive [5] 344% [at 11.5 µM] | activity, negative = inhibition [6] 2% [at 11.6 µM] | redox activity (% of DA3003) [7] 5.34% [at 11.5 µM]

OC[C@H]1O[C@@H](OC(CCCCc2ccc(O)cc2)CCc2ccc(O)cc2)[C@H](O)[C@@H](O)[C@@H]1O (some centres not stated)
inactive: Potency [1] | Potency [2] | Potency [3] | Potency [4] | Potency [5] | Potency [6] | Potency [7]

Cc1nc2sc(C(=O)NCc3ccncc3)c(N)c2c(C)c1Cl
inactive: Potency [1] | Potency [3] | Potency [4] | Potency [5] | Potency [6] | Potency [7]
active: Potency [2] 12.8 µM

Cc1nc(NC(=O)N2CCCC2C(N)=O)sc1-c1csc(C(C)(C)C)n1 (configuration not stated)
active: Potency [1] 4.09 µM
inactive: Potency [2] | Potency [3] | Potency [4] | Potency [5] | Potency [6] | Potency [7]

CC1(C(=O)O)CCCC2(C)C3=CCC4CC3(CCC12)CC4CO (configuration not stated)
inactive: Potency [1] | Potency [2] | Potency [3] | Potency [4] | Potency [5] | Potency [6] | Potency [7]

CC1(C)CC[C@]2(C(=O)O)[C@H](O)C[C@]3(C)C(=CCC4[C@@]5(C)CC[C@H](O[C@@H]6O[C@H](CO[C@@H]7OC[C@H](O)[C@H](O)[C@H]7O[C@@H]7OC[C@@H](O)[C@H](O)[C@H]7O)[C@@H](O)[C@H](O)[C@H]6O[C@@H]6O[C@H](CO)[C@@H](O)[C@H](O)[C@H]6O)C(C)(C)C5CC[C@]43C)[C@@H]2C1 (some centres not stated)
inactive: activity change, negative = cell killing [1] -6.47% [at 9.23 µM] | Potency [2] | Potency [3] | activity change, negative = inhibition [4] 0.747% [at 11.6 µM] | activity change, negative = thiol reactive [5] 242% [at 11.5 µM] | activity, negative = inhibition [6] 3.21% [at 11.6 µM] | redox activity (% of DA3003) [7] 15.6% [at 11.5 µM]

COc1cc2c(cc1OC)CC(=O)N(CCCNC[C@H]1Cc3cc(OC)c(OC)cc31)CC2
inactive: Potency [1] | Potency [2] | Potency [3] | Potency [4] | Potency [5] | Potency [6] | Potency [7]

C=C[C@H]1C(O[C@@H]2O[C@H](CO)[C@@H](O)[C@H](O)[C@H]2O)OC=C2C(=O)N3CCc4c([nH]c5ccccc45)[C@H]3C[C@H]21 (some centres not stated)
inactive: Potency [1] | Potency [2] | Potency [3] | Potency [4] | Potency [5] | Potency [6] | Potency [7]

C/C(=C\CCC(C)CCO)C(=O)O[C@@H]1[C@@H](O)[C@H](OC2OC=C(C(=O)O)C3CCC(C)(O)C23)O[C@H](CO)[C@H]1O (some centres not stated)
inactive: Potency [1] | Potency [2] | Potency [3] | Potency [4] | Potency [6] | Potency [7]
active: Potency [5] 8.22 µM

CNCc1ccc(-c2cc(-c3nc(-c4ccc(S(=O)(=O)C(C)C)cc4)cnc3N)on2)cc1
active: Potency [1] 183 nM and 93.4 nM
inactive: Potency [2] | Potency [3] | Potency [4] | Potency [5] | Potency [6] | Potency [7]

CC(=O)N[C@H](Cc1ccc2ccccc2c1)C(=O)N[C@H](Cc1ccc(Cl)cc1)C(=O)N[C@H](Cc1cccnc1)C(=O)N[C@@H](CO)C(=O)N[C@@H](Cc1ccc(O)cc1)C(=O)N[C@H](CCCNC(N)=O)C(=O)N[C@@H](CC(C)C)C(=O)N[C@@H](CCCN=C(N)N)C(=O)N1CCC[C@H]1C(=O)N[C@H](C)C(N)=O (Ac-[d2Nal][dPhe(4-Cl)][d3Pal]SY[dCit]LRP[dA]-NH2)
inactive: Potency [1] | Potency [2] | Potency [3] | Potency [4] | Potency [5] | Potency [6] | Potency [7]

CC(=O)O[C@H]1CC[C@@]2(C)C(CC[C@@H](C)[C@]23Cc2c(O)cc4c(c2O3)CN([C@@H](CCC(=O)O)C(=O)O)C4=O)C1(C)C (some centres not stated)
inactive: Potency [1] | Potency [2] | Potency [3] | Potency [4] | Potency [5] | Potency [6] | Potency [7]

C[C@@H]1CN(Cc2ccccc2)C[C@H]1c1nc2c(cnn2C2CCOCC2)c(=O)[nH]1
inactive: Potency [1] | Potency [2] | Potency [3] | Potency [4] | Potency [5] | Potency [6] | Potency [7]

COc1c2c(cc3c1-c1c(cc4c(c1OC)OCO4)CC(C)C(C)C3)OCO2 (configuration not stated)
inactive: Potency [1] | Potency [2] | Potency [3] | Potency [4] | Potency [5] | Potency [6] | Potency [7]

CC(=O)C1=C(C)N(c2cccc(C(F)(F)F)c2)C(=O)N[C@H]1c1ccc(C#N)nc1
inactive: activity change, negative = cell killing [1] -17.1% [at 9.23 µM] | Potency [2] | Potency [3] | activity change, negative = inhibition [4] -8.43% [at 11.6 µM] | activity change, negative = thiol reactive [5] 33.4% [at 11.5 µM] | activity, negative = inhibition [6] -1.73% [at 11.6 µM] | redox activity (% of DA3003) [7] -3.41% [at 11.5 µM]
